The record followed here is PubChem BioAssay AID1850 (Southern Research Specialized Biocontainment Screening …, 2009).

About 1,000 (0.32%) of roughly 310,000 compounds were called active. No rule for the calls is given here. The list is a sample of the results. Measured potencies and affinities stand elsewhere. Where a SMILES comes first, the peptide text is derived from it. The star is where a group is joined. Boc = CC(C)(C)OC(=O)*

The test in a line: PhoP regulon inhibitors, Salmonella typhi PhoP promoter GFP reporter, confirmatory (AID 1850).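 Also: 0% = induced wells with vehicle and 100% = uninduced wells.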 As to conditions: fluorescence, 4 h, at 50 µM, hits give high values.
With `CC1CCCN(C(=O)C23CCC(C)(C(=O)C2)C3(C)C)C1` (stereo not given), the inhibition was -4.73% (inactive).
Next, `COc1cc(CCC(=O)N2CC(C)OC(C)C2)cc(OC)c1OC` (stereo not given): -14.2% (inactive).
The value for `CC(C)CN(C(=O)CN(C)C(=O)c1ccco1)c1c(N)n(CC(C)C)c(=O)[nH]c1=O` was -1.06% (inactive); that for `Cc1cc2oc(=O)cc(Cn3ncc(Cl)c(Cl)c3=O)c2cc1Cl` was -3.81% (inactive).
Turning to `Cc1cccc(OCCNc2cc(N3CCN(C)CC3)ccc2[N+](=O)[O-])c1`, the inhibition is -4.31% (inactive).
Next, `COC(=O)[C@@H](NC(=O)c1ccccc1)[C@@H](C)O`: -3.17% (inactive).
The value for `COc1cccc(CN2CC(C(=O)NC3CCC3)CCC2=O)c1` (stereo not given) was -3.12% (inactive); that for `C/C(=N\Nc1ccccc1Cl)c1ccc(-n2ccnc2)cc1` was 7.81% (inactive); that for `CCCCOC(=O)c1ccc(NC(=O)COC(=O)CSc2nc(C)cc(C)n2)cc1` was -5.18% (inactive).
Next, `CNCCC1Sc2ccccc2Oc2ccccc21` (stereo not given): 10.6% (inactive).
For `CN(C)CCC1Sc2ccccc2Oc2ccccc21` (stereo not given), the inhibition was -1.34% (inactive).
Next, `COc1ccccc1NC(=O)CSc1nnc(CCC(=O)Nc2ccccc2F)n1C`: -5.48% (inactive); `Cc1ccc(C(=O)Nn2cnnc2)cc1`: -11.2% (inactive); `O=C1NC(c2ccccc2)C(C(=O)c2cccs2)C(O)(C(F)(F)F)N1` (stereo not given): 0.79% (inactive).
On to `CCOC(=O)C1C(c2cccs2)NC(=O)N(C)C1(O)C(F)(F)F` (stereo not given), for which the inhibition is -2.14% (inactive).
For `COc1cc(C2NC(=O)NC(O)(C(F)(F)F)C2C(=O)c2cccs2)ccc1O` (stereo not given), the inhibition is -4.52% (inactive).
Next, `O=C1NC(c2ccncc2)C(C(=O)c2cccs2)C(O)(C(F)(F)F)N1` (stereo not given): 2.95% (inactive); `CCc1nnc(NC(=O)CN2CCN(CC)CC2)s1`: -8.02% (inactive); `Cc1cccc2nc3ccccc3cc12`: -7.86% (inactive).
On to `Nc1c2ccccc2nc2ccccc12`, for which the inhibition was 17.1% (inactive).
`COCCNC(=O)c1ccc(CN2CCC(Cc3ccccc3)CC2)cc1`: the inhibition was -1.7% (inactive).
On to `CCOC(=O)C1CCN(C(=O)c2ccccc2NS(=O)(=O)c2ccc(C)cc2)CC1`, for which the inhibition was -7.2% (inactive).
Take `CC(Sc1nnc(N)s1)C(=O)Nc1ccc2c(c1)OCCO2` (stereo not given): the inhibition is -3.64% (inactive).
Next, `CCCNC(=O)Cn1cnc([N+](=O)[O-])n1`: -4.49% (inactive); `O=C(O)CC(Cc1ccc(Cl)cc1)C(=O)Nc1ccc([N+](=O)[O-])cc1` (stereo not given): -5.39% (inactive).
The value for `CC(Cc1ccccc1)NC(=O)Cc1ccc([N+](=O)[O-])cc1` (stereo not given) was -4.09% (inactive); that for `NC(CO)C(O)c1ccc([N+](=O)[O-])cc1` (stereo not given) was -4.54% (inactive).
For the compound `CCOC(=O)C(NC(C)=O)C(O)c1ccc([N+](=O)[O-])cc1` (stereo not given), the inhibition is 3.41% (inactive).
The value for `O=C(Cc1ccccc1)NC(C(=O)O)C(O)c1ccc([N+](=O)[O-])cc1` (stereo not given) was 3.65% (inactive).
Regarding `O=[N+]([O-])c1ccc(C(O)C(CO)NC(=S)Nc2ccccc2)cc1` (stereo not given), the inhibition was 11.5% (inactive).
Next, `Cc1ccc([N+](=O)[O-])cc1S(=O)(=O)NCc1cccnc1`: -0.437% (inactive).
The value for `COc1ccc(CC(=O)NC(C)C2COc3ccccc3O2)cc1OC` (stereo not given) was 0.47% (inactive); that for `O=C(NNS(=O)(=O)c1ccc(Cl)cc1)c1cccc(S(=O)(=O)N2CCOCC2)c1` was 6.08% (inactive).
Next, `CC1CCN(C2CC(=O)N(c3ccccc3)C2=O)CC1` (stereo not given): -1.51% (inactive); `CC1(C)Cc2cccc(OCC(=O)OCC(=O)NCc3ccc(F)cc3)c2O1`: 5.2% (inactive); `CC1(NC(=O)c2cccc(S(=O)(=O)N3CCN(c4ccccc4)CC3)c2)CCS(=O)(=O)C1` (stereo not given): -4.48% (inactive).
Consider `CN1CC(C(=O)c2ccc(Cl)cc2)C(c2ccccc2)C1` (stereo not given), for which the inhibition was -0.32% (inactive).
As to `CN1CC(C(=O)c2ccc(Cl)cc2)C(c2ccccc2F)C1` (stereo not given), the inhibition is -5.31% (inactive).
The value for `CN(C)Cc1cnc2ccc(Cl)cn12` was 2.3% (inactive).
Turning to `COc1ccc(/C=N\NS(=O)(=O)c2ccc(C)cc2)cc1COc1ccccc1[N+](=O)[O-]`, the inhibition is 2.43% (inactive).
The value for `Cc1ccc(CNC(=O)CSc2ncc(C(=O)Nc3ccccc3)c(=O)n2C)cc1` was 6.4% (inactive).
Take `CC(C)(C)OC(=O)N1CCC[C@@H]1CO`: the inhibition is -5.17% (inactive).
The value for `CC(C)CC(NC(=O)OC(C)(C)C)C(=O)NC(C(=O)N1CCCC1C(N)=O)C(C)C` (stereo not drawn) (Boc-Leu-Val-Pro-NH2; configuration not given here) was -15.4% (inactive); that for `O=c1[nH]c(=O)n(CCC2=CCCCC2)c(O)c1C=NC1CCN(Cc2ccccc2)CC1` was 5.62% (inactive); that for `CC1CCCCN1CC(=O)c1ccc2cc[nH]c2c1` (stereo not given) was -0.31% (inactive).
The value for `Cc1ccc(CC2S/C(=C(/C#N)C(=O)NCc3ccco3)N(c3ccccc3)C2=O)cc1` (stereo not given) was -3.66% (inactive).
For the compound `Cc1ccc(S(=O)(=O)NC(=NC2CCCCC2)c2ccccc2)cc1`, the inhibition is 5.09% (inactive).
Take `Cc1nonc1NC(=O)CSc1ccccn1`: the inhibition is 6.57% (inactive).
Next, `O=[N+]([O-])c1ccc(/C=N/Nc2ccccn2)cc1`: -0.36% (inactive); `COc1cc([N+](=O)[O-])cc(/C=N/NC(=O)Cn2nccc2C)c1O`: 14.4% (inactive).
The value for `CCN(CC)c1ccc(/C=N/Nc2nc3ccccc3[nH]2)c(O)c1` was 13.9% (inactive).
With `COc1cc([N+](=O)[O-])cc(/C=N/NC(=O)CSc2nnc(-c3ccccc3)n2C)c1O`, the inhibition was -13.2% (inactive).
Next, `CC(=O)Nc1nonc1NC(=O)CSc1ccccn1`: 2.24% (inactive); `COc1ccc(O)c(/C=N/Nc2nc3ccccc3[nH]2)c1`: 7.61% (inactive); `O=[N+]([O-])c1cccc(/C=N/Nc2ccccn2)c1`: 8.41% (inactive).
Next, `COc1cccc(N2CCN(C(=O)C3CCN(S(=O)(=O)c4ccc5c(c4)oc(=O)n5C)CC3)CC2)c1`: 8.62% (inactive); `Cc1ccc(C)c(-c2csc(-c3cccnc3)n2)c1`: 1.2% (inactive); `COc1ccc(-c2cc(-c3ccc(O)cc3)nc(N)c2C#N)cc1`: -1.2% (inactive).
The value for `N#C/C(=C\c1ccccc1Cl)C(=O)Nc1ccccn1` was 2.25% (inactive); that for `COC(=O)COc1ccc(C(C2C(=O)CC(C)(C)CC2=O)C2C(=O)CC(C)(C)CC2=O)cc1` was -2.61% (inactive); that for `NC(=S)NNC(=O)c1cccc(Br)c1` was -6.69% (inactive).
For the compound `Cc1ccc(-n2nc(C)c(C(C)(O)C(F)(F)F)c2N)cc1` (stereo not given), the inhibition was 9.79% (inactive).
Consider `O=C(NC(Cc1ccccc1)C(=O)O)/C(=C\c1ccccc1)NC(=O)c1ccc(Br)o1` (stereo not given), for which the inhibition is -5.27% (inactive).
For the compound `COc1cccc(NC(=O)c2ccc(NC(=O)C(C)C)cc2)c1`, the inhibition was -3.48% (inactive).
The value for `Cc1ccc(N2N=C(c3ccc(F)cc3)CC2c2ccco2)cc1` (stereo not given) was -33.1% (inactive); that for `CC1CN(C(=O)COC(=O)c2ccc(N(C)C)cc2)CC(C)O1` (stereo not given) was 1.66% (inactive).
Turning to `COc1ccc(CC(=O)OCC(=O)N(C)C2CCS(=O)(=O)C2)cc1OC` (stereo not given), the inhibition was -0.6% (inactive).
`O=C(CSc1nc2ccccc2s1)N/N=C/c1ccccc1C(=O)O`: the inhibition is 10.8% (inactive).
Next, `Cc1nn(C)cc1/C=N/NC(=O)CSc1ccccn1`: 3.55% (inactive); `O=C(CSc1nc2ccccc2s1)NCc1cc([N+](=O)[O-])ccc1O`: -40.6% (inactive); `O=C(CSc1ccccn1)N/N=C/c1cccc([N+](=O)[O-])c1`: 1.33% (inactive).
`O=C(CSc1ccccn1)N/N=C/c1ccccc1[N+](=O)[O-]`: the inhibition is -6.71% (inactive).
Next, `Cc1ccnn1CC(=O)N/N=C/c1c[nH]c2ccccc12`: 2.22% (inactive).
Consider `COc1ccc(NC(=O)CN2C(=O)c3cccc4cccc2c34)cc1OC`, for which the inhibition was -7.56% (inactive).
Next, `O=C(Cn1cc(C(F)(F)F)cc(Cl)c1=O)NCc1ccc(Cl)cc1`: -1.19% (inactive); `CCCCOC(=O)c1ccc(-c2ccc(/C=N/NC(=S)NCC)o2)cc1`: -7.32% (inactive).
The value for `O=[N+]([O-])c1ccc(/C([O-])=C(/C(=S)NCc2ccco2)[n+]2ccccc2)cc1` was 13.8% (inactive).
Turning to `O=C(NC1CCN(Cc2ccccc2)CC1)C1CCN(S(=O)(=O)c2ccccc2)CC1`, the inhibition is 5.66% (inactive).
On to `Clc1ccc(-c2csc(N3CCc4ccccc4C3)n2)cc1`, for which the inhibition is 5.55% (inactive).
Next, `CC(C)CN=CC1=C(O)c2ccccc2C1=O`: 5.42% (inactive); `CC(C)(C)CN1CCN(Cc2cc3ccccc3[nH]2)CC1CCO` (stereo not given): 2.46% (inactive); `Cc1cc(C)n(C(=O)Cn2nc([N+](=O)[O-])cc2C)n1`: -5.88% (inactive).
The value for `O=C1CSC(c2cccc([N+](=O)[O-])c2)N1c1ccccc1` (stereo not given) was 0.65% (inactive); that for `Clc1ccccc1OCCCCN1CCCCC1` was -2.94% (inactive).
Next, `CN1CCCC(CC2Oc3ccccc3Sc3ccccc32)C1` (stereo not given): 11.3% (inactive); `OCCC1CN(Cc2cccc3c2OCO3)CCN1C1CCCCC1` (stereo not given): -4.26% (inactive).
For `Cc1ccc(S(=O)(=O)N(C)C(=O)NC(=O)NS(=O)(=O)c2ccccc2)cc1`, the inhibition was -5.97% (inactive).
Next, `CCC(/C=C1\Sc2ccc(OC)cc2N1CC)=C\c1sc2ccc(OC)cc2[n+]1CCCS(=O)(=O)[O-]`: -7.82% (inactive); `CCC(=O)/C=C1\Sc2ccc(OC)cc2N1CCO`: -12.9% (inactive); `COc1ccc(/C=N/Nc2nc(C)cc(-c3ccccc3)n2)cc1OC`: -1.16% (inactive).
Next, `COc1ccc(-c2ccc(=O)n(Cc3cccc(Cl)c3)n2)cc1`: -10.8% (inactive).
For the compound `Cc1cc(C)nc(/N=C(\N)Nc2cc([N+](=O)[O-])ccc2C)n1`, the inhibition is -1.74% (inactive).
Take `CCC(=O)Nc1ccc(N/C(N)=N/c2nc(C)cc(C)n2)cc1`: the inhibition is -8.68% (inactive).
As for `COc1ccc(C)cc1N/C(N)=N/c1nc(C)cc(C)n1`, the inhibition was -5.2% (inactive).
Regarding `Cc1ccc(N/C(N)=N/c2nc(C)cc(C)n2)cc1`, the inhibition was -9.13% (inactive).

Broadly, the inhibition is the drop in the measured response relative to a control, in per cent.
